PubChem BioAssay (NCI)
Where “and” joins values, the source holds several entries; their conditions need not be identical. Equal entries are not always repeated. This is part of a sample that, as a whole, favours compounds with a hit. Of some 83,000 tested, about 20% had one in any assay.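 Interpretation: 100, growth as untreated; towards 0, rising growth inhibition; 0, no net growth; 0 to -100, cell death. Compounds scoring below 10 were considered active.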 Calls of active or inactive are those of the source.

tested on: MALME-3M melanoma; assay: NCI-60 one-dose screen, 48 h (100 = growth as untreated, 0 = no growth, -100 = all killed); conditions: 10 µM

Structure (SMILES)	growth
Cc1cc(N=C2C=CC(=[N+](C)C)C=C2)c(N)cc1N	106% (inactive)
CC(=O)O[C@H]1C(=O)[C@@]2(C)[C@H]([C@H](OC(=O)c3ccccc3)[C@]3(O)C[C@H](OC(=O)[C@H](O)[C@@H](NC(=O)c4ccccc4)c4ccccc4)C(C)=C1C3(C)C)[C@]1(OC(C)=O)CO[C@@H]1C[C@@H]2O	52.5% (inactive) and 62.6% (inactive)
O=C1C(Cl)=C(Cl)C(Cl)(Cl)C(Cl)C1(Cl)Cl (stereo not drawn)	99.9% (inactive)

tested on: MDA-MB-231 breast; assay: as above; conditions: 10 µM

Structure (SMILES)	growth
COc1ccc(C(C#N)=C2C=CC(=NO)C=C2)cc1	96.3% (inactive)
CC1CCC2(C(=O)O)CCC3(C)C(=CCC4C5(C)CC(O)C(O)C(C)(CO)C5C(O)CC43C)C2C1C (stereo not drawn)	107% (inactive)
COc1ccc2c(c1)[nH]c1c(/C=C/c3ccccc3)nccc12	73.7% (inactive)
O=C(O)c1ccccc1.[Ag]	89% (inactive)
Cc1cc(O)c2c(c1O)C(=O)C13C(=C2O)C(=O)C2C(O)C1C1C(O)C3C(=O)C3=C(O)c4c(O)cc(C)c(O)c4C(=O)C321 (stereo not drawn)	13.6% (inactive)
S=C1SCN(CCc2ccccc2)CN1CCc1ccccc1	99.3% (inactive)
Cc1cc(C)c(N2C(=O)CC(Sc3ccccc3N)C2=O)c(C)c1 (stereo not drawn)	83.1% (inactive)
COc1ccc2oc(-c3ccc(Cl)cc3)c(N3CCN(C)CC3)c2c1	0.119% (active)
NCc1c(O)ccc2ccccc12	105% (inactive)
O=C(NC(=S)Nc1ccccn1)c1ccccc1	91.6% (inactive)
CN(CC(=O)O)c1ccc(/C=C/c2ccnc3ccccc23)cc1	66.8% (inactive)
Cc1c(-c2ccccc2)[nH]c2ccccc12	95.1% (inactive)
S=P(N1CC1)(N1CC1)N1CC1	100% (inactive) and 103% (inactive)
ClCCn1c(CCl)nc2ccc(Cl)cc21	-61.7% (active)
CN(C)c1ccc(/C=C/c2ccnc3ccccc23)cc1N	46.1% (inactive)
COc1ccc(N)c2c1C(=O)c1ccccc1C2=O	95.5% (inactive)
CC[C@@]1(OC(=O)CN(C)C)C(=O)OCc2c1cc1n(c2=O)Cc2cc3c(N)cccc3nc2-1	27.7% (inactive)
Cc1cc(N=C2C=CC(=[N+](C)C)C=C2)c(N)cc1N	65.2% (inactive)
CC(=O)O[C@H]1C(=O)[C@@]2(C)[C@H]([C@H](OC(=O)c3ccccc3)[C@]3(O)C[C@H](OC(=O)[C@H](O)[C@@H](NC(=O)c4ccccc4)c4ccccc4)C(C)=C1C3(C)C)[C@]1(OC(C)=O)CO[C@@H]1C[C@@H]2O	29.1% (inactive) and 5.06% (active)
O=C1C(Cl)=C(Cl)C(Cl)(Cl)C(Cl)C1(Cl)Cl (stereo not drawn)	96.2% (inactive)

tested on: RXF 393 renal; assay: as above; conditions: 10 µM

Structure (SMILES)	growth
COc1ccc(C(C#N)=C2C=CC(=NO)C=C2)cc1	113% (inactive)
CC1CCC2(C(=O)O)CCC3(C)C(=CCC4C5(C)CC(O)C(O)C(C)(CO)C5C(O)CC43C)C2C1C (stereo not drawn)	26.2% (inactive)
COc1ccc2c(c1)[nH]c1c(/C=C/c3ccccc3)nccc12	69.5% (inactive)
O=C(O)c1ccccc1.[Ag]	106% (inactive)
Cc1cc(O)c2c(c1O)C(=O)C13C(=C2O)C(=O)C2C(O)C1C1C(O)C3C(=O)C3=C(O)c4c(O)cc(C)c(O)c4C(=O)C321 (stereo not drawn)	-13.7% (active)
S=C1SCN(CCc2ccccc2)CN1CCc1ccccc1	91.8% (inactive)
Cc1cc(C)c(N2C(=O)CC(Sc3ccccc3N)C2=O)c(C)c1 (stereo not drawn)	84.8% (inactive)
COc1ccc2oc(-c3ccc(Cl)cc3)c(N3CCN(C)CC3)c2c1	28% (inactive)
NCc1c(O)ccc2ccccc12	102% (inactive)
O=C(NC(=S)Nc1ccccn1)c1ccccc1	103% (inactive)
CN(CC(=O)O)c1ccc(/C=C/c2ccnc3ccccc23)cc1	111% (inactive)
Cc1c(-c2ccccc2)[nH]c2ccccc12	109% (inactive)
S=P(N1CC1)(N1CC1)N1CC1	120% (inactive) and 86% (inactive)
ClCCn1c(CCl)nc2ccc(Cl)cc21	-73.9% (active)
CN(C)c1ccc(/C=C/c2ccnc3ccccc23)cc1N	80.9% (inactive)
COc1ccc(N)c2c1C(=O)c1ccccc1C2=O	95.6% (inactive)
CC[C@@]1(OC(=O)CN(C)C)C(=O)OCc2c1cc1n(c2=O)Cc2cc3c(N)cccc3nc2-1	-23.4% (active)
Cc1cc(N=C2C=CC(=[N+](C)C)C=C2)c(N)cc1N	96.3% (inactive)
CC(=O)O[C@H]1C(=O)[C@@]2(C)[C@H]([C@H](OC(=O)c3ccccc3)[C@]3(O)C[C@H](OC(=O)[C@H](O)[C@@H](NC(=O)c4ccccc4)c4ccccc4)C(C)=C1C3(C)C)[C@]1(OC(C)=O)CO[C@@H]1C[C@@H]2O	28.9% (inactive) and -25.2% (active)
O=C1C(Cl)=C(Cl)C(Cl)(Cl)C(Cl)C1(Cl)Cl (stereo not drawn)	116% (inactive)
